In the supplement of paper PMC10849652 one finds log2 fold change data, which are given here for 35 targets.

Of roughly 8,800 targets only a part is listed; those with a hit were picked by preference. About 0.5% of all pairs of compound and target were hits.

Chain of UniProt P04181 (P04181 whole entry, looked up): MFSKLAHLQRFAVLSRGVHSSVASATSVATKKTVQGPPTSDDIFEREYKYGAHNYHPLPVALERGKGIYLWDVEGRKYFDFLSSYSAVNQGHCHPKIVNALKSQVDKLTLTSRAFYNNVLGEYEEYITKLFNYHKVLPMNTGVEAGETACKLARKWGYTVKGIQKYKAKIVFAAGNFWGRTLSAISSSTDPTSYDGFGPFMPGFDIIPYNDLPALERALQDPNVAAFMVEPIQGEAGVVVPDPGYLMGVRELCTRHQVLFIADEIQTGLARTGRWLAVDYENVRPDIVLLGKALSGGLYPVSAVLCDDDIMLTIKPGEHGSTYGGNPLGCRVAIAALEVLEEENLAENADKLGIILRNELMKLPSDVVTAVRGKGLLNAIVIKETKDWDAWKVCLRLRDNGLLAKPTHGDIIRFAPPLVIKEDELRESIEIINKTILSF
Chain of UniProt P43246 (P43246 whole entry, looked up): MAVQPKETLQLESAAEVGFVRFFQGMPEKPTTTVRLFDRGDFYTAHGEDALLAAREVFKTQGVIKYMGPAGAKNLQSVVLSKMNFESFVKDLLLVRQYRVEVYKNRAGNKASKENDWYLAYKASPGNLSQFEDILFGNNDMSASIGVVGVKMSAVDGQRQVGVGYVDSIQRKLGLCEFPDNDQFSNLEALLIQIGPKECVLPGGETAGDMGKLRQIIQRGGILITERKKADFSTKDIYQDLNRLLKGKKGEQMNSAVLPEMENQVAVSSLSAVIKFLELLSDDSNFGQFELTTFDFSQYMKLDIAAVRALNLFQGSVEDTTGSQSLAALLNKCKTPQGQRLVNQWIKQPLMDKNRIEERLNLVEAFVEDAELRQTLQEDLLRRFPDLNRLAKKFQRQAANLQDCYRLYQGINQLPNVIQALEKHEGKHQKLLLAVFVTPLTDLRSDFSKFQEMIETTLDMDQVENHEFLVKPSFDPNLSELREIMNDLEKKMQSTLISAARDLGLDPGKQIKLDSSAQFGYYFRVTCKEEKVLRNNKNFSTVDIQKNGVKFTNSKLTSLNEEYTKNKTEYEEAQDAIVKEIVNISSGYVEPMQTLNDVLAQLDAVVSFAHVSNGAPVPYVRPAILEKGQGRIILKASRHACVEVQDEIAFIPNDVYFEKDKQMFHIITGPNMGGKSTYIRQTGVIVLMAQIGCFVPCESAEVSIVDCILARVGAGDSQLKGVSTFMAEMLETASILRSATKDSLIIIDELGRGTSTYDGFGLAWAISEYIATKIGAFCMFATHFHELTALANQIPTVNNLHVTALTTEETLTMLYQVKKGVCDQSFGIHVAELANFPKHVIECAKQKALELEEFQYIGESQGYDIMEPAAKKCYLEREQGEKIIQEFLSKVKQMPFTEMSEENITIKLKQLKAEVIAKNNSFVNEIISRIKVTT
Chain of UniProt O60829 (O60829 whole entry, looked up): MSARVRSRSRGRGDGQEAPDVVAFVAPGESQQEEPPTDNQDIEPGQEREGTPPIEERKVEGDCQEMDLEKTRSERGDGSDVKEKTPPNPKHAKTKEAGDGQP
Chain of UniProt P24468 (P24468 whole entry, looked up): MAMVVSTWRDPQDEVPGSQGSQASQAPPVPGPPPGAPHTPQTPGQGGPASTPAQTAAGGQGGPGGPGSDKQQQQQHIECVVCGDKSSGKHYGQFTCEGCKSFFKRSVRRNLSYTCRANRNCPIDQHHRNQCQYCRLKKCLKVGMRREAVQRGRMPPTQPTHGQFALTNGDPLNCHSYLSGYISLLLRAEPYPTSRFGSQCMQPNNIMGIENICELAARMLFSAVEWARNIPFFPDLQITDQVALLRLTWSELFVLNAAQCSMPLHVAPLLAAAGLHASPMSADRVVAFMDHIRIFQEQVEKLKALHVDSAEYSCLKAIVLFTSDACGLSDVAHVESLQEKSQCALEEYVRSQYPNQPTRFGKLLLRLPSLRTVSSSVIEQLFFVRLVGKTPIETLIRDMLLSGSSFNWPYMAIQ
Chain of UniProt P10244 (P10244 whole entry, looked up): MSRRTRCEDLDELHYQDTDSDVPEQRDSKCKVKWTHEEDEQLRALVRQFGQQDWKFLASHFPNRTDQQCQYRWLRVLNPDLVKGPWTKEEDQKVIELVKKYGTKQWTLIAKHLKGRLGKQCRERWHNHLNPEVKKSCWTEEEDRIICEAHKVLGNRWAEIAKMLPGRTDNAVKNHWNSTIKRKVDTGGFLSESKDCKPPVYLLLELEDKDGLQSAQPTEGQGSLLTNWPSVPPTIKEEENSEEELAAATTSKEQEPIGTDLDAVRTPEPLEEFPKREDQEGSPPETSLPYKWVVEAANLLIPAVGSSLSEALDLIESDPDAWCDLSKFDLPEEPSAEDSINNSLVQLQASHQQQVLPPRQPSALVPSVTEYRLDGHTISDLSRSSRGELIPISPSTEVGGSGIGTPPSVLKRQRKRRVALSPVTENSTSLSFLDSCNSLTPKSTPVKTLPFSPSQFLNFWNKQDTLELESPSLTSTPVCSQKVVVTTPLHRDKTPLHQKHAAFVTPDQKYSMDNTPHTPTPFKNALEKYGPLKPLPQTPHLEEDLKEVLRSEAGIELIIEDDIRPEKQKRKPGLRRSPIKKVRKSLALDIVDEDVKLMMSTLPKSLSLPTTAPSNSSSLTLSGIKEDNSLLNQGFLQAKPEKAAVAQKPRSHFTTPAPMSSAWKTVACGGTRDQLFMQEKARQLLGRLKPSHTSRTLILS
Chain of UniProt Q15843 (Q15843 whole entry, looked up): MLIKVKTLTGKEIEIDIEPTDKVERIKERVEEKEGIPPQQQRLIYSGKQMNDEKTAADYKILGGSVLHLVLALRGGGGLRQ
Chain of UniProt Q6IBW4 (Q6IBW4 whole entry, looked up): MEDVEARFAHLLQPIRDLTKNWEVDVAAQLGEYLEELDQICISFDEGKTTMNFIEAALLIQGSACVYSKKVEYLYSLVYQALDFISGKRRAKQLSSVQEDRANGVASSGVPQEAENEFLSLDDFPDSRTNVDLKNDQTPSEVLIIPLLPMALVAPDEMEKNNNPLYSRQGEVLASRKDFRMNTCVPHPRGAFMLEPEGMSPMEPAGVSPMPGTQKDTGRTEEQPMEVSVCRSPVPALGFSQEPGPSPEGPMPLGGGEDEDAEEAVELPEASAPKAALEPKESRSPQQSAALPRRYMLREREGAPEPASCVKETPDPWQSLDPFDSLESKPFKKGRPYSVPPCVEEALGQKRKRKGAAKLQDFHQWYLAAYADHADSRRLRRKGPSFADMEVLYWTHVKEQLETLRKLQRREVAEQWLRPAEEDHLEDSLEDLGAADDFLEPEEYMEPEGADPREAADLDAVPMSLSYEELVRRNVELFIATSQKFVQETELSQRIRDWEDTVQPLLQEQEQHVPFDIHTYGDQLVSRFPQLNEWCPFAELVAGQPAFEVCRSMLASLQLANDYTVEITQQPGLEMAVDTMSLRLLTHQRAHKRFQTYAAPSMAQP
Chain of UniProt Q9BWT3 (Q9BWT3 whole entry, looked up): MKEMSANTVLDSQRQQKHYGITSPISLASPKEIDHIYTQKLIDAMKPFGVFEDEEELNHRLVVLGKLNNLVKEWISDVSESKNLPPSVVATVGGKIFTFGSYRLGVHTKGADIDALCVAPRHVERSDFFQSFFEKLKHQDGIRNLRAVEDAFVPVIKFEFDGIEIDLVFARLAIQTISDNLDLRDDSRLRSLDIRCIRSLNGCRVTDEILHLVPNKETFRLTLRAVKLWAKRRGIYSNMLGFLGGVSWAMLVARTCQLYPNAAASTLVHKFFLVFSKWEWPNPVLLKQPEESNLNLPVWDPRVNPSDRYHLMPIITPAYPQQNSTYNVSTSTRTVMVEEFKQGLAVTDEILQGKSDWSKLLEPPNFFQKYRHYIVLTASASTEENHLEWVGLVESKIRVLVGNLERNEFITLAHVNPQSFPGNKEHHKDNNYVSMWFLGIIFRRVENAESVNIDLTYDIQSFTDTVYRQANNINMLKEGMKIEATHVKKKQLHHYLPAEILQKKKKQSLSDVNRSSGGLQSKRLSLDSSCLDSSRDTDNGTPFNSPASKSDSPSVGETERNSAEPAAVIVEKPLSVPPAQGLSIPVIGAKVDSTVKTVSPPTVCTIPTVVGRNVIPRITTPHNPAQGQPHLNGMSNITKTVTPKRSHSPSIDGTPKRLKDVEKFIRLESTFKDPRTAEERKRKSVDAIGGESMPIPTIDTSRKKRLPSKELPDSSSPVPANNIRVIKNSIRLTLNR
Chain of UniProt Q9HBL8 (Q9HBL8 whole entry, looked up): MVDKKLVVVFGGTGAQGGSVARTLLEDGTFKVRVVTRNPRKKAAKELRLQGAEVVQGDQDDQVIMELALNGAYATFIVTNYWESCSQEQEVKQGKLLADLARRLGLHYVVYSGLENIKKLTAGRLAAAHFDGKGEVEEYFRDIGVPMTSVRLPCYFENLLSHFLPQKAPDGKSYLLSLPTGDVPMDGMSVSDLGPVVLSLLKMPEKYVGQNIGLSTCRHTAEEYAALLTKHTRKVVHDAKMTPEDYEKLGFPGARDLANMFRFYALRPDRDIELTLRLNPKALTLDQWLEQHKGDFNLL
Chain of UniProt Q9Y217 (Q9Y217 whole entry, looked up): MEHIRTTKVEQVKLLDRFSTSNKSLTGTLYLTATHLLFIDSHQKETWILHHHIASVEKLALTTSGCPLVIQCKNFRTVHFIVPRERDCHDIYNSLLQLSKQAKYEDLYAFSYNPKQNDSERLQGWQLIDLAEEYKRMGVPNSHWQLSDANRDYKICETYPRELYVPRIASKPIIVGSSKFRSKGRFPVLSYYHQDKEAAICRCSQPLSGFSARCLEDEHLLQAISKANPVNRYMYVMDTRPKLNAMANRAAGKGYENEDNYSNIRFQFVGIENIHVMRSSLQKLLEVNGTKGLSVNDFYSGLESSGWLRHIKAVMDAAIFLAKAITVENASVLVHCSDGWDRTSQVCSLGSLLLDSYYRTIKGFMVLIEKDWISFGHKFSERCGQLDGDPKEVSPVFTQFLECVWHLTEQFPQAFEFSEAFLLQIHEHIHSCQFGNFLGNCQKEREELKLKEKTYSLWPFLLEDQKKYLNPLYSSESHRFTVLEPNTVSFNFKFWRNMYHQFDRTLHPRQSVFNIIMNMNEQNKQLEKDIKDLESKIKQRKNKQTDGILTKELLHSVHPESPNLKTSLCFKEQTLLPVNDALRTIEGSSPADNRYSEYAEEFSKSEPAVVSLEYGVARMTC

Compound in the first assay: Cc1sc2c(c1C)C(c1ccc(Cl)cc1)=N[C@@H](CC(=O)OC(C)(C)C)c1nnc(C)n1-2
In words: log2 fold change, soluble protein after heating vs DMSO (PISA); higher = thermal stabilisation; K562 lysate, 10 uM; active = over 0.2 and 3.5 SD of the protein, either way, in both replicates (recomputed). An outline of the steps: (§1)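 Thermal stability, expressed as log-two fold change relative to solvent controls, is given from duplicates. Crude K562 extract in PBS pH 7.4 with 1 mM MgCl2, at 1 mg/mL protein, was treated with 10 μM compound for 30 min and heated in aliquots for 3 min across 48°C-58°C. After pooling, adjustment to 0.5% NP-40 at 4°C and centrifugation at 21,000xg for 90 min, supernatant protein was measured by TMTpro 16plex LC-MS/MS with channel sums equalised.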
Regarding NRIP1 (UniProt P48552), the log2 fold change was -0.071 (inactive).
Regarding NUDT6 (UniProt P53370), the log2 fold change is 0.009 (inactive).
Still for that read-out and setting: in the case of NCAPH2 (UniProt Q6IBW4) it was -0.005 (inactive); in that of OSBPL1A (UniProt Q9BXW6), -0.144 (inactive); in that of P2RY1 (UniProt P47900), -0.047 (inactive).
Turning to NELFA (UniProt Q9H3P2), the log2 fold change was -0.037 (inactive).
Take NSA2 (UniProt O95478): the log2 fold change is -0.042 (inactive).
OSGEP (UniProt Q9NPF4): the log2 fold change is 0.063 (inactive).
Regarding NCAPH (UniProt Q15003), the log2 fold change was -0.023 (inactive).
Same read-out and setting: then MXRA7 (UniProt P84157), with -0.106 (inactive); and MSH2 (UniProt P43246), with 0.001 (inactive).
NCAPG2 (UniProt Q86XI2): the log2 fold change was 0.025 (inactive).
For the target MTMR6 (UniProt Q9Y217), the log2 fold change is -0.065 (inactive).
As for OAT (UniProt P04181), the log2 fold change was 0.034 (inactive).
As for NPLOC4 (UniProt I3L3I1), the log2 fold change was -0.101 (inactive).
NR2F2 (UniProt P24468): the log2 fold change was -0.008 (inactive).
Take PANK2 (UniProt Q9BZ23): the log2 fold change was 0.019 (inactive).
On the same count and under the same terms, in the case of PAPOLG (UniProt Q9BWT3) it was 0.074 (inactive); in that of N4BP2 (UniProt Q86UW6), -0.022 (inactive); in that of PAGE2B (UniProt Q5JRK9), -0.072 (inactive).
Still for that read-out and setting: then NLRP2 (UniProt Q9NX02), with 0.03 (inactive); and PAGE4 (UniProt O60829), with -0.143 (inactive).
Take NMRAL1 (UniProt Q9HBL8): the log2 fold change was -0.071 (inactive).
NEDD8 (UniProt Q15843): the log2 fold change is 0.002 (inactive).
Same read-out and setting: in the case of NUMB isoform 2 (UniProt P49757) it was -0.207 (inactive).
On the same count and under the same terms, in the case of OGFR (UniProt Q9NZT2) it was -0.038 (inactive); in that of PARD3B (UniProt Q8TEW8), 0.138 (inactive).
In the case of MYBL2 (UniProt P10244), the log2 fold change is 0.047 (inactive).
MYOM1 (UniProt P52179): the log2 fold change was -0.135 (inactive).
Still for that read-out and setting: in the case of NOCT (UniProt Q9UK39) it was 0.021 (inactive).

Compound in another assay: c1ccc([C@@H]2C[C@H]2NC2CCNCC2)cc1
The description is as above. The method in brief: as §1
With ORC3 (UniProt Q9UBD5), the log2 fold change is -0.276 (inactive).
As to NRIP1 (UniProt P48552), the log2 fold change is -0.069 (inactive).
Regarding NCAPH2 (UniProt Q6IBW4), the log2 fold change was 0.024 (inactive).
In the case of OSBPL1A (UniProt Q9BXW6), the log2 fold change was -0.084 (inactive).
For the target P2RY1 (UniProt P47900), the log2 fold change was -0.022 (inactive).
Regarding MT-ATP8 (UniProt P03928), the log2 fold change was 0.104 (inactive).
Still for that read-out and setting: then NELFA (UniProt Q9H3P2), with 0.054 (inactive).
On to MYO10 (UniProt Q9HD67), for which the log2 fold change is 0.024 (inactive).
Same read-out and setting: then NSA2 (UniProt O95478), with 0.122 (inactive).
As for OSGEP (UniProt Q9NPF4), the log2 fold change was 0.011 (inactive).
As to NCAPH (UniProt Q15003), the log2 fold change is 0.024 (inactive).
On the same count and under the same terms, then MXRA7 (UniProt P84157), with -0.062 (inactive); and MSH2 (UniProt P43246), with 0.065 (inactive); and NCAPG2 (UniProt Q86XI2), with 0.001 (inactive).
Take MTMR6 (UniProt Q9Y217): the log2 fold change was 0.062 (inactive).
Same read-out and setting: then OAT (UniProt P04181), with -0.018 (inactive); and NR2F2 (UniProt P24468), with 0.082 (inactive); and PANK2 (UniProt Q9BZ23), with -0.077 (inactive).
PAPOLG (UniProt Q9BWT3): the log2 fold change is -0.107 (inactive).
With N4BP2 (UniProt Q86UW6), the log2 fold change is -0.068 (inactive).
For the target PAGE2B (UniProt Q5JRK9), the log2 fold change is 0.182 (inactive).
Still for that read-out and setting: in the case of NLRP2 (UniProt Q9NX02) it was 0.093 (inactive); in that of NSUN7 (UniProt Q8NE18), -0.081 (inactive).
For PAGE4 (UniProt O60829), the log2 fold change is 0.118 (inactive).
On to NMRAL1 (UniProt Q9HBL8), for which the log2 fold change was -0.027 (inactive).
The same measure, in the same setting: in the case of NEDD8 (UniProt Q15843) it was 0.085 (inactive).
Consider MYLK (UniProt Q15746), for which the log2 fold change is 0.123 (inactive).
In the case of OGFR (UniProt Q9NZT2), the log2 fold change was 0.088 (inactive).
Still for that read-out and setting: then PARD3B (UniProt Q8TEW8), with -0.085 (inactive).
The same measure, in the same setting: then MYBL2 (UniProt P10244), with 0.326 (active); and MYOM1 (UniProt P52179), with -0.079 (inactive).
